Test results taken from PubChem BioAssay AID602392 (National Center for Advancing Translational Sciences (NCATS), 2012).
Where “and” joins values, the source holds several entries; their conditions need not be identical. Identical values can stand only once. Calls of active or inactive are those of the source. Calls follow the shape of the full dose curve.

These compounds were tested against 4'-phosphopantetheinyl transferase Sfp (Bacillus subtilis (strain 168)) (UniProt P39135) (assay: qHTS Assay for Inhibitors of Bacillus subtilis Sfp phosphopantetheinyl transferase (PPTase): Label Free Assay for SAR). Settings: purified Sfp with carrier protein, gel densitometry, 30 min.
Text: The covalent attachment of a phosphopantetheinyl (4'-PP) arm to a variety of synthases and other proteins is a key posttranslational protein modification. The 4'-PP is installed on the proteins post-translationally from coenzyme A (CoA) on a conserved serine residue by action of phosphopantetheinyl transferase (PPTase) enzymes. Phosphopantetheinylation is essential for synthase activity, and removal of the PPTase gene precludes natural product synthesis in microorganisms, or in the case of fatty acid biosynthesis, renders the organism unviable. PPTase enzymes belong to a distinct structural superfamily. Within bacteria, these enzymes are grouped into two classes based upon primary structure, the AcpS-Type and Sfp-Type PPTases.
Sfp-type PPTases, corresponding to an activator of surfactin production in Bacillus subtilis, are responsible for modifying type I polyketide and nonribosomal peptide synthases of prokaryotes. Sfp-type PPTases are responsible for the activation of a variety of pathogen-associated virulence factors. Among these compounds are toxins such as mycolactone from Mycobacterium ulcerans, siderophores such as vibriobactin from Vibrio cholerae or mycobactin from Mycobacterium tuberculosis, as well as the mycolic acids which form the waxy cell wall of Mycobacteria. The biosyntheses of these natural products are considered attractive targets for drug design.
In search of small molecule Sfp-PPTase inhibitors, a fluorescence quenching assay was developed for detection of Bacillus subtilis Sfp-PPTase enzymatic activity in a miniaturized high-throughput format. The consensus ybbr acceptor peptide […] was N-terminally labeled with Black Hole Quencher-2 (BHQ-2) and used in combination with rhodamine-labeled coenzyme A as a co-substrate.
This project seeks to identify inhibitors of Sfp phosphopantetheinyl transferase. The primary and secondary screens both utilized a rhodamine-modified CoA substrate. This experiment sought to confirm compound activity in a biochemical assay using the natural nucleotide substrate in conjunction with a whole-protein acceptor. We employed polyacrylamide gel electrophoresis in the presence of modest urea concentrations to achieve a conformationally sensitive separation of the apo- and holo- states of the acyl carrier protein (ACP) from E. coli [Rock, 1981, Cronan 1982]. Under conditions of limiting Sfp concentrations, quantitative determinations of enzyme activity can be made from images of the gels after treatment with an appropriately sensitive protein stain.
NIH Chemical Genomics Center [NCGC]
NIH Molecular Libraries Probe Centers Network [MLPCN]
Assay Submitter (PI): Michale Burkart, University of California, San Diego
Preparation of apo-ACP substrate.
A derivative of the AcpP locus from E. coli K12 containing a C-terminal fusion to a hexahistidine tag is expressed and purified from E.coli BL21(DE3) following standard procedures, (27) providing a mixture of the apo- and holo- forms of ACP in a ratio 3:2; as judged by UREA-PAGE. The resulting mixture (10 mg/ml) is reduced overnight in PBS buffer containing 10 mM DTT, and excess reducing agent removed by passage over a PD6 desalting column (Bio-Rad Laboratories, Hercules, CA). The sample is immediately pooled with an equal volume of activated thiol sepharose 4B (cat #17-0640-01, GE Healthcare, Piscataway, NJ) prepared according to the manufacturers recommendations; and the slurry agitated gently overnight at 4 deg C. The slurry was decanted into a disposable chromatography column and washed with 3 volumes of PBS. The filtrate and washes were pooled, concentrated, and the process iterated once to provide a solution of ACP that was >98% apo-form as judged by conformationally sensitive UREA-PAGE.
Label-free gel assay for phosphopantetheinylation.
Test compound (0.5 ul) dissolved in DMSO was added to 1.33 X enzyme solution (15 ul) containing 66 nM Sfp, 66 mM HEPES*Na pH 7.6, 13.3 mM MgCl2, 0.0133% NP40, and 1.33 mg/ml BSA. […]

Compound | Potency | outcome
CCOC(=O)c1c(-c2ccc(C)o2)csc1NC(=O)CSc1nnnn1-c1ccccc1 | 27.8 µM (active) | 
CC(C)(C)Cc1nnc(NC(=O)CSc2ccccc2)s1 |  | inactive
C(=C1\Nn2c(COc3ccccc3)nnc2S1)/c1ccccc1 | 27.8 µM (active) | 
O=C(Nc1nnc(COc2ccc(Cl)cc2)s1)c1cccs1 | 250 µM (active) | 
S=C(Nc1ccccn1)c1ccccn1 |  | inactive
CCOC(=O)c1cc(-c2ccccc2)sc1NC(=O)c1ccc(OC)cc1 |  | inactive
CN(C)c1ccc(C(=S)N2CCN(Cc3ccccc3)CC2)cc1 | 27.8 µM (active) | 
CCc1c(C)sc(NC(=O)C2CCCCC2C(=O)O)c1C(N)=O (configuration not stated) |  | inactive
COc1ccc(N2CCN(C(=S)Nc3cc(C)ccn3)CC2)cc1 | 83.3 µM (active) | 
Cc1ccnc(NC(=S)N2CCN(c3cccc(C(F)(F)F)c3)CC2)c1 | 83.3 µM (active) and 3.09 µM (active) | 
O=C(Nc1nnc(COc2ccc(Cl)cc2)s1)c1ccco1 | 9.26 µM (active) | 
Cc1ccnc(NC(=S)N2CCN(c3ccc(Br)cc3)CC2)c1 | 83.3 µM (active) | 
